# Screening data (PubChem BioAssay)
# Pol beta inh: inhibitors of human DNA polymerase beta; Pol beta primer extension/strand displacement, fluorescence kinetic; Potency, µM (doses to about 114 µM), for inactives: top-dose activity change, negative = inhibition, actives largely listed as inhibitors; actives 1.3% (n = 340,000); also: potency is read from the fitted curve at half-maximal effect; % is scaled to controls: 0 for no effect and ±100 for the full control effect
#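 Enzyme-only controls used 10 nM Pol beta; buffer lacking enzyme served as negative control. Compound preincubated 15 min, then 50 nM substrate added; 0 and 10 min reads at room temperature.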
# PI5P4Ka inh: blocks human PI5P4K alpha kinase activity; P48426; PI5P4Kalpha enzyme, ADP-Glo luminescence, 60 min; active compounds read low; max response, %; actives 1.2% (n = 330,000); active = max response of -50% or lower; inconclusive = between -30% and -50%; inactive = -30% or higher; also: value at the top dose of about 77 µM; % is scaled to controls: 0 for no effect and ±100 for the full control effect
#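 Single end-point luminescence (ADP-Glo) quantified ADP from PI5P4Kalpha turnover; ATP 5 microM final, 1 h at RT, 0.1% CHAPS and 0.28 mM EGTA in HEPES pH 7.4.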
# POLI inh: DNA polymerase iota (human) inhibition. Q9UNA4. Pol iota fluorescent replication assay, 10 min. Potency, µM (top dose mostly 115 µM), for the others: at the highest dose activity, negative = inhibition, usual class: inhibitors. actives 1% (n = 390,000). AID 588590; also: potency is read from the fitted curve at half-maximal effect
# Target sequence (Q9UNA4 whole entry, looked up): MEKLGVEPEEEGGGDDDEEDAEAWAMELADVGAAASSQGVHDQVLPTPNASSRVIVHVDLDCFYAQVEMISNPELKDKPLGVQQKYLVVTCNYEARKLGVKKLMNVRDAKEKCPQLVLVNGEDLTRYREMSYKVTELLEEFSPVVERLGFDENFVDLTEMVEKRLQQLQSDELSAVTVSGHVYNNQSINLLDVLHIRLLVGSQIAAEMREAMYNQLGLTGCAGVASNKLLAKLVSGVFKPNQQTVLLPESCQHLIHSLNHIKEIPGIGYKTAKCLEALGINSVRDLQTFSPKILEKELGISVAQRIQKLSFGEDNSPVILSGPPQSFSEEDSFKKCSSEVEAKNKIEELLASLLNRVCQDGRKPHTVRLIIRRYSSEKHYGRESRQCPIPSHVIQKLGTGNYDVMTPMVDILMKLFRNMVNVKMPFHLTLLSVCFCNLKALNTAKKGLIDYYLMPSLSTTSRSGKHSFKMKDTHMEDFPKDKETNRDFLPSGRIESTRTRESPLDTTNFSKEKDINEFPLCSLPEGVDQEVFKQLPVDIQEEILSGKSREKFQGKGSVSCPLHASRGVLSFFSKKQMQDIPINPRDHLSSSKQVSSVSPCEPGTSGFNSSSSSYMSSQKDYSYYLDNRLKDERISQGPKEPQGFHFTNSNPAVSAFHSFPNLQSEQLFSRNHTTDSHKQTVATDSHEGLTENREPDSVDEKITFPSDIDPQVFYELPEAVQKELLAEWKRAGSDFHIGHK
#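 Fluorescent replication assay read twice, at 0 min and 10 min after adding 50 nM (final) substrate. Enzyme (10 nM) and compounds were first incubated 15 min at room temperature; enzyme-free buffer wells were negative controls.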
# FEN1 inh: human FEN1 inhibition; P39748; Recombinant FEN1 flap cleavage, fluorescence, 15 min; Potency, µM (doses to about 114 µM), without a hit: top-dose activity change, negative = inhibition, usual class: inhibitors; actives 0.35% (n = 390,000); AID 588795; also: potency is read from the fitted curve at half-maximal effect; % is scaled to controls: 0 for no effect and ±100 for the full control effect; nearly all actives have a fitted effect of over 65% in size
#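 Steps: FEN1 (10 nM) dispensed; compound added by pin tool; 15 min at room temperature; substrate added to 50 nM final; reads at 0 min and 15 min; data normalized and fitted (four-parameter Hill).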
# Pol eta inh-1: DNA polymerase eta (human) inhibition; Potency, µM (titrated, usually from 114 µM), for the others: at the top dose activity change, negative = inhibition, most hits filed as inhibitors; actives 1.2% (n = 390,000); recombinant Pol eta, fluorescent DNA replication assay; also: potency is read from the fitted curve at half-maximal effect; % is scaled to controls: 0 for no effect and ±100 for the full control effect
#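 Pol eta at 10 nM preincubated with compounds 15 min at room temperature; reaction started with fluorescent substrate (50 nM final) and read kinetically at 0 and 10 min.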
# Pol kappa inh-1: inhibitors of human DNA polymerase kappa; Potency, µM (series often up to 107 µM), inactives show at the top dose activity, negative = inhibition, hits mostly inhibitors; AID 588579; actives 0.53% (n = 400,000); Q9UBT6; purified Pol kappa, fluorescent DNA synthesis assay, 10 min; also: potency is read from the fitted curve at half-maximal effect; % is scaled to controls: 0 for no effect and ±100 for the full control effect
#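 Pol kappa 10 nM + cpd, 15 min RT; start w/ substrate 50 nM final; fluorescence kinetic read, 0 and 10 min. Neg ctrl: buffer, no enzyme.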
# GALK inh confirm: galactokinase (human) inhibition, confirmation | AID 2015 | purified GALK, Kinase-Glo ATP depletion luminescence | Potency, µM (titrated, usually from 115 µM), for the others: top-dose activity, negative = inhibition, usual class: inhibitors | shares compounds with Pol eta inh-1 | actives 70% (n = 150)
# Redox cycling: redox cycling activity in phenol red-HRP assay; shares compounds with Pol eta inh-1; Phenol red-HRP H2O2 redox cycling, absorbance 600 nm; Potency, µM (doses to about 115 µM), inactives show at the highest dose activity change, negative = H2O2 signal, usual class: inhibitors; actives 40% (n = 150); AID 2035
# HEK293 tox: HEK-293 cytotoxicity, GALK inhibitor secondary; shares compounds with Pol eta inh-1; HEK-293 viability, ATP luminescence (CellTiter-Glo), 24/48 h; Potency, µM (highest dose often 46.1 µM), for inactives: at the highest dose activity change, negative = cytotoxicity, usual class: inhibitors; actives 10% (n = 170); also: potency is read from the fitted curve at half-maximal effect; % is scaled to controls: 0 for no effect and ±100 for the full control effect
# Pol kappa inh-2: confirmation of human DNA polymerase kappa inhibitors; shares compounds with Pol eta inh-1; purified Pol-kappa, fluorescent strand-displacement substrate; Potency, µM, usual class: inhibitors; actives 76% (n = 920); AID 720501; also: potency is read from the fitted curve at half-maximal effect
# Pol eta inh-2: confirmation of human DNA polymerase eta inhibitors; Potency, µM, hits mostly inhibitors; actives 64% (n = 2,600); Pol eta primer extension, TAMRA/BHQ fluorescence, 10 min; shares compounds with Pol eta inh-1; also: potency is read from the fitted curve at half-maximal effect
# Active calls of the source: *; ? = inconclusive; nt = no result given; [ ] = another dose, or the depositor's remark. Rows were chosen to be rich in hits. Some 2.8% of all compounds tested hit in one or more screens of this group. Unless noted, calls follow the shape of the dose curve; as a rule, active = well fitted curve in the direction sought with a large enough effect; inconclusive = small, poorly fitted or top-dose-only effect, or another doubt; inactive = no such curve, though single readings can be large; an effect the other way counts as inactive or inconclusive.
SMILES,Pol beta inh,PI5P4Ka inh,POLI inh,FEN1 inh,Pol eta inh-1,Pol kappa inh-1,Pol eta inh-2,others
CC1(C)CC[C@]2(C(=O)O)CC[C@]3(C)C(=CC[C@@H]4[C@@]5(C)CC[C@H](O[C@@H]6O[C@H](C(=O)O)[C@@H](O)[C@H](O[C@@H]7OC[C@H](O)[C@H](O)[C@H]7O)[C@H]6O)C(C)(C)[C@@H]5CC[C@]43C)[C@@H]2C1,nt,-65*,?,-7%,50µM*,?,nt,Pol kappa inh-2=?
O=C1CSC(=S)N1N=Cc1ccc(Cl)s1,nt,-55*,14µM*,-23%,?,?,54*,Pol kappa inh-2=17*
O=C(CSc1nc2ccc(S(=O)(=O)N3CCOCC3)cc2[nH]1)N1CCOCC1,4%,-27,-13%,4%,10%,-10%,?,Pol kappa inh-2=30*
CCc1c(C)nc2cc(-c3ccc(Cl)cc3)[nH]n2c1=O,42%,-5,-12%,7%,1%,-3%,nt,
COC(=O)[C@@]1(C(C)C)N=C(c2cc(OC)c(OC)c(OC)c2)[C@]2(O1)C(=O)N(C)c1ccccc12,nt,0,nt,nt,nt,nt,nt,
CSCCC(NS(=O)(=O)c1ccc2c(c1)oc(=O)n2C)C(=O)NCc1ccc(Cl)cc1 (centres undefined),-24%,nt,-9%,-1%,-9%,-3%[60.1 µM],nt,
COc1cccc(C(=O)c2cn(CC(=O)Nc3cccc(Cl)c3C)c3nc(C)ccc3c2=O)c1,-21%,nt,-24%,-1%,-10%,-15%,nt,
Cc1ccc(N2NC(=O)/C(=C/c3ccc(-c4ccc(Cl)c(C(=O)O)c4)o3)C2=O)cc1C,-2%,-17,?,-1%,?,-44%,nt,Pol kappa inh-2=?
CC1=NN(c2ccccc2)C(=O)/C1=C/c1ccc(-c2ccc(C)c(C(=O)O)c2)o1,nt,-18,?,18µM*,25µM*,-15%,?,
C#CCOCCOCCOCCNc1nc(N2CCN(C(=O)CCCCCCCCCCNC(=O)[C@H](CCC(=O)O)n3cc(CCCCCN)nn3)CC2)nc(N2CCN(C(=O)CCCCCCCCCCNC(=O)[C@@H]([C@H](C)O)n3cc(C)nn3)CC2)n1,nt,-22,?,-22%,-13%,-2%,nt,
Cc1cccc(NC(=O)c2c(NC(=O)c3ccco3)sc3c2CCC(C(C)(C)C)C3)c1 (centres undefined),15%,nt,?,1%,9%,4%,nt,
CC(/C=C1\SC(=S)N(NC(=O)c2ccccc2C)C1=O)=C\c1ccccc1,-1%,4,-13%,-8%,-11%,-21%,nt,
CSC1=NSC2=NC(=O)/C(=C\c3coc4ccccc4c3=O)C(=N)N12,25µM*,-57*,?,79µM*,13µM*,?,?,
O=C(O)c1ccc(CSc2nc3ccc(N4C(=O)C5C6C=CC(C6)C5C4=O)cc3s2)cc1 (centres undefined),2%,-5,?,-5%,28µM*,-12%,?,
CN(C)c1ccc(/C=C/c2ccnc3ccccc23)cc1C=O,nt,nt,82%,?,nt,4%,nt,
CCOc1cc(/C=C2/NC(=O)N(CC(=O)OC)C2=O)ccc1O,23%,6,95%,3%,-9%,-2%,nt,
